Measured values taken from PubChem BioAssay (Tox21).
Results filed as inconclusive are left out. Where a call stands in place of a potency, no number is given. Calls of active or inactive are those of the source. Calls come from the whole dose curve.

biological target: D(2) dopamine receptor (Homo sapiens) (UniProt P14416); assay: Dopamine D2 receptor (DRD2) small molecule agonists, cell-based qHTS assay (AID 1963594); settings: HEK293-DRD2 cAMP HTRF, agonist mode, 30 min; series mostly up to 92.4 µM; note: nearly all actives have a fitted effect of over 35% in size
From the text: National Center for Advancing Translational Sciences [NCATS]
Division of Preclinical Innovation [DPI]
U.S. Environmental Protection Agency [EPA]
National Institutes of Environmental Health Sciences [NIEHS]
National Toxicology Program [NTP]
U.S. Food and Drug Administration [FDA]
DRD2 is the D2 subtype of the dopamine receptor, which is coupled to Gi subtype of G protein-coupled receptor. This G protein-coupled receptor inhibits adenylyl cyclase activity. The DRD2-HEK293 cell line stably expressing D2 dopamine receptor can be used for screening agonists and antagonists of interactions between D2 and its ligands. The Hek293-DRD2 cAMP assay is based on HTRF technology. It measures changes of cAMP accumulation in response to Gi coupled GPCR activation or inhibition.
Tox21 Assay Protocol Summary:
DRD2-Hek293 cells were dispensed at 600 cells/3uL/well in 1536-well white plates using a Multidrop Dispenser. After the assay plates were incubated at a 37 C/5% CO2 incubator for 24 h, 1 uL of Ro20-1724 at final concentration of 0.1 mM was transferred to the assay plate by a Flying Reagent Dispenser. Following Ro20-1724 addition, 23 nL of compound dissolved in DMSO, positive controls or DMSO only was added to the assay plates via Wako pintool station. The assay plates were incubated at room temperature for 10 min. Next, 1 uL of NKH477 at 200nM was added into the plates. After the assay plates were incubated at room temperature for an additional 30 min, 2.5 ul/well of cAMP-d2 and 2.5 ul/well of anti-cAMP-cryptate were added respectively into the assay plates using a Flying Reagent Dispenser. The plates were incubated at room temperature for 1 h. The fluorescence intensity in the plates was measured at 340 nm excitation and 665 & 620 nm emission by an Envision plate reader.

D(2) dopamine receptor (Homo sapiens), sequence (P14416 whole entry, looked up): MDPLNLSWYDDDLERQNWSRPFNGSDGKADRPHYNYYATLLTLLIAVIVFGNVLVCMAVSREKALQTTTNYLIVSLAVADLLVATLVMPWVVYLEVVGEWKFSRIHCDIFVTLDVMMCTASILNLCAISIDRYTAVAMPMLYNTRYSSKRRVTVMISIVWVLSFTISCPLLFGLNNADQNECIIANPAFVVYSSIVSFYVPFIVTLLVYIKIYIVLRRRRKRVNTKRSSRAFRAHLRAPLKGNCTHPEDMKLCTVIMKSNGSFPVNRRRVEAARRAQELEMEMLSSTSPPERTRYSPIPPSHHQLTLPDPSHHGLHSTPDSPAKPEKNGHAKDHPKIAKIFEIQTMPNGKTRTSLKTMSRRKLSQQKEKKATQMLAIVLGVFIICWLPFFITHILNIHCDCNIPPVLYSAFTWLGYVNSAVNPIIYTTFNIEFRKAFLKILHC

Row | SMILES | Potency | activation
1 | C#CC(O)(C=CCl)CC (stereo not given) | inactive | 
2 | C[C@@H]1CC2=CC(=O)CC[C@@H]2[C@H]2CC[C@@]3(C)[C@@H](CC[C@]3(C)O)[C@@H]21 | inactive | 
3 | CC(C)(C)NC[C@H](O)c1ccc(O)cc1Cl | inactive | 
4 | CC(C)(N)Cc1ccc(Cl)cc1 | inactive | 
5 | CC1(C)[C@H](/C=C2\CCSC2=O)[C@@H]1C(=O)OCc1coc(Cc2ccccc2)c1 | inactive | 
6 | C=CC(=O)[O][Sn]([CH2]CCC)([CH2]CCC)[CH2]CCC | inactive | 
7 | Cc1cc(C)nc(Nc2ccccc2)n1 | inactive | 
8 | CCC[CH2][Sn]([CH2]CCC)([CH2]CCC)[O][Sn]([CH2]CCC)([CH2]CCC)[CH2]CCC |  | 2.93% [at 8.39 µM] (inactive)
9 | CCC(C)(c1ccc(O)cc1)c1ccc(O)cc1 | inactive | 
10 | CO/N=C(/C(=O)OC)c1ccccc1COc1ccccc1C | inactive | 
11 | Clc1ccc2ccccc2c1 | inactive | 
12 | CC(c1ccccc1)(c1ccc(O)cc1)c1ccc(O)cc1 | inactive | 
13 | C[C@H]1[C@@H]2Cc3ccc(O)cc3[C@@]1(C)CCN2C | inactive | 
14 | COP(=O)(OC)O/C(=C/Cl)c1cc(Cl)c(Cl)cc1Cl | inactive | 
15 | S=C=Nc1ccccc1 | inactive | 
16 | Clc1ccc(CO/N=C(\Cn2ccnc2)c2ccc(Cl)cc2Cl)c(Cl)c1 | inactive | 
17 | CN | inactive | 
18 | CCCCN(CCCC)C(=S)S | inactive | 
19 | CN(C)CCN(C)C | inactive | 
20 | O=[N+]([O-])c1cccc2c([N+](=O)[O-])cccc12 | inactive | 

Row | SMILES | Potency | activation
21 | c1ccc(OCC2CO2)cc1 (stereo not given) | inactive | 
22 | CC(C)=CC1C(C(=O)OCc2coc(Cc3ccccc3)c2)C1(C)C (stereo not given) | inactive | 
23 | CSc1ccc(C(=O)C(C)(C)N2CCOCC2)cc1 | inactive | 
24 | CC(C)OC(=O)C(O)(c1ccc(Cl)cc1)c1ccc(Cl)cc1 | inactive | 
25 | COc1cccc2c1cc([N+](=O)[O-])c1c(C(=O)O)cc3c(c12)OCO3 | inactive | 
26 | O=C(N[C@@H]1N=C(c2ccccc2F)c2cccc3c2N(CC3)C1=O)c1cc2ccccc2[nH]1 | inactive | 
27 | C=CC(=O)NCNC(=O)C=C | inactive | 
28 | FC(F)C(F)(F)OCC(Cn1cncn1)c1ccc(Cl)cc1Cl (stereo not given) | inactive | 
29 | COc1cccc(C(=O)CCN[C@@H](C)[C@H](O)c2ccccc2)c1 | inactive | 
30 | O=C(Nc1ccccc1)N(Cc1ccc(Cl)cc1)C1CCCC1 | inactive | 
31 | Clc1ccc(C(Cl)(Cl)Cl)cc1Cl | inactive | 
32 | CCCCC(=O)Cl | inactive | 
33 | Fc1ccc(C2(Cn3cncn3)OC2c2ccccc2Cl)cc1 (stereo not given) | inactive | 
34 | CC(Cl)CN(C)C (stereo not given) | inactive | 
35 | CC(=O)[O-].CC(=O)[O-].O.O.[Cd+2] | inactive | 
36 | c1ccc2c(c1)CCNC2 | inactive | 
37 | CN1COCN(Cc2cnc(Cl)s2)/C1=N\[N+](=O)[O-] | inactive | 
38 | N#CCc1ccc(Cl)cc1 | inactive | 
39 | Cc1cccc(Cc2cnc[nH]2)c1C | inactive | 
40 | Cc1cccc(C)c1NC1=NCCCS1 | inactive | 
